Data reported in PMC7826789 (International Journal of Molecular Sciences, 2021).

system: STK17A

Kinases covered, STK17A:
C[C@@H]1CCNC(=O)c2cc3ccc(C(=O)Nc4nc5ccccc5n4CCCN(C)C)cc3n21 [BI00645435], CNc1nc(-c2ccc3c(N)n[nH]c3c2)cc(N2C[C@@H](C(=O)Nc3ccccc3)CC[C@H]2C)n1 [GSK2298859], CC(C)c1cc(-c2ccc3c(N)n[nH]c3c2)nc(N)n1 [GSK2250882], C[C@H]1CC[C@@H](C(=O)Nc2ccccc2)CN1c1cc(-c2ccc3c(N)n[nH]c3c2)nc(N)n1 [GSK2283293]
